The nature of assay [1]: ATG_TCF_b_cat_CIS: Attagene CIS-FACTORIAL HepG2 Assay for human T-Cell-Factor with beta-catenin (TCF/b-cat) (AID 2282965). To be noted: HepG2 TCF/beta-catenin cis-reporter transcription, actives raise or lower the signal. The method in brief: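 HepG2 cells transiently transfected with multiple cis-promoter-regulated reporter transcription units, so endogenous transcription factor activity is measured. Reporter mRNA read 24 hours after dosing by RT-PCR, fluorescent labelling and capillary electrophoresis; bidirectional fitting against DMSO.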

The nature of assay [2]: ATG_TAL_CIS: Attagene CIS-FACTORIAL HepG2 Assay for human TAL Basal Promoter (AID 2282966).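 Further: background control endpoint measuring basal TAL promoter reporter mRNA not a specific factor.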 To be noted: HepG2 Attagene cis-factorial TAL promoter reporter; actives raise or lower the signal. In outline: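 Basal-promoter background-control endpoint from a multiplexed HepG2 reporter panel. Cells were exposed 24 h, then reporter mRNA was read by RT-PCR/CE fluorescence and fitted in both directions relative to DMSO.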

The nature of assay [3]: ATG_TGFb_CIS: Attagene CIS-FACTORIAL HepG2 Assay for human Transforming Growth Factor (TGF) (AID 2282967). To be noted: HepG2 Attagene CIS TGFb reporter, mRNA transcription; actives raise or lower the signal. In outline: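 Liver HepG2 line, cis-factorial reporter panel, 24 h dosing. Quantitation: RT-PCR products labeled with 6-FAM, cut with HpaI, resolved by capillary electrophoresis; DMSO-referenced bidirectional analysis.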

Assay [4] in a line: ATG_VDRE_CIS: Attagene CIS-FACTORIAL HepG2 Assay for human Vitamin D Receptor Element (VDRE) (AID 2282968). To be noted: HepG2 VDRE cis-reporter transcription, actives raise or lower the signal. In outline:
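Transfected HepG2 reporter cells, chemical treatment 24 h. RNA isolated, cDNA amplified with reporter-specific primers, products analysed by capillary electrophoresis. Endpoint fitted in both directions versus DMSO.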

Assay [5] deals with Estrogen receptor (Homo sapiens) (UniProt P03372). Briefly: ATG_ERa_TRANS: Attagene TRANS-FACTORIAL HepG2 Assay for human Estrogen Receptor alpha (ERa) (AID 2282970; active means hit-call score of the fitted dose curve at least 0.9, where 1 is the maximum). To be noted: HepG2 Attagene TRANS ERa GAL4 reporter, mRNA. The method in brief:
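Gal4-fusion ERa transactivation, measured as reporter transcript level in transiently transfected HepG2 cells. Exposure 24 h; RT-PCR plus capillary electrophoresis with fluorescence detection.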

Assay [6] has as its target Steroid hormone receptor ERR1 (Homo sapiens) (UniProt P11474). In words: ATG_ERRa_TRANS: Attagene TRANS-FACTORIAL HepG2 Assay for human Estrogen-Related Receptor alpha (ERRa) (AID 2282971; active means hit-call score of the fitted dose curve at least 0.9, where 1 is the maximum). To be noted: HepG2 Attagene TRANS reporter, ERRa transactivation. The method in brief:
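HepG2 cells transiently transfected with GAL4-UAS reporter units and chimeric NR-Gal4 constructs; after 24 hour compound incubation, reporter mRNA quantified by RT-PCR, fluorescent labelling and capillary electrophoresis, gain of signal versus DMSO.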

Assay [7] addresses X-box-binding protein 1 (Homo sapiens) (UniProt P17861). In words: ATG_Xbp1_CIS: Attagene CIS-FACTORIAL HepG2 Assay for human X-box Binding Protein 1 (XBP1) (AID 2282972). To be noted: HepG2 XBP1 cis-element reporter, Attagene multiplex; actives raise or lower the signal. In outline:
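Human hepatoma HepG2, cis-element reporter system, 24 h treatment; mRNA quantified by RT-PCR/CE fluorescence; fit relative to DMSO.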

The nature of assay [8]: ATG_M_19_TRANS: Attagene TRANS-FACTORIAL HepG2 Assay for M19 Transcription Factor (Internal Marker) (AID 2282974; active means hit-call score of the fitted dose curve at least 0.9, where 1 is the maximum). To be noted: HepG2 Attagene TRANS-FACTORIAL M19 internal marker reporter. In outline: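 Background-control readout: after 24 h chemical exposure of transfected HepG2 carrying GAL4-driven reporter units, RNA was reverse-transcribed, amplified, fluorescently labeled and sized by capillary electrophoresis; gain-of-signal fit against DMSO.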

Assay [9] can be described thus: ATG_GAL4_TRANS: Attagene TRANS-FACTORIAL HepG2 Assay for GAL4 (Internal Marker) (AID 2282976; active means hit-call score of the fitted dose curve at least 0.9, where 1 is the maximum). To be noted: HepG2 Attagene TRANS GAL4 internal marker reporter. The method in brief:
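Background-control readout: GAL4-UAS reporter transcript in transiently transfected HepG2 cells after 24 h compound exposure. Measured by RT-PCR, 6-FAM primer extension, HpaI digest and capillary electrophoresis; gain-of-signal fit versus DMSO.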

Assay [10] deals with Nuclear receptor subfamily 1 group I member 3 (Homo sapiens) (UniProt Q14994). In words: ATG_CAR_TRANS: Attagene TRANS-FACTORIAL HepG2 Assay for human Constitutive Androstane Receptor (CAR) (AID 2282969; active means hit-call score of the fitted dose curve at least 0.9, where 1 is the maximum;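 further: activators raise reporter mRNA above DMSO so AC50 marks induction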). To be noted: HepG2 Attagene TRANS-FACTORIAL CAR reporter. In outline:
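Steps: transient transfection of HepG2 with multiple GAL4-UAS reporter units; 24 h compound incubation; RNA isolation, RT-PCR, 6-FAM primer extension, HpaI digest; capillary electrophoresis. Gain-of-signal relative to DMSO negative control.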

Usually AC50 stands for the concentration giving half of the maximal activity seen.

Records with an inconclusive call do not appear. The source holds several records for some structures; these can differ, active in one and inactive in another. The source made the active and inactive calls. How the source made its calls, unless noted: active means hit-call score of the fitted dose curve at least 0.9, where 1 is the maximum; inactive means score below 0.9.

Chain of Steroid hormone receptor ERR1 (Homo sapiens) (P11474 whole entry, looked up, the tested form may be a part): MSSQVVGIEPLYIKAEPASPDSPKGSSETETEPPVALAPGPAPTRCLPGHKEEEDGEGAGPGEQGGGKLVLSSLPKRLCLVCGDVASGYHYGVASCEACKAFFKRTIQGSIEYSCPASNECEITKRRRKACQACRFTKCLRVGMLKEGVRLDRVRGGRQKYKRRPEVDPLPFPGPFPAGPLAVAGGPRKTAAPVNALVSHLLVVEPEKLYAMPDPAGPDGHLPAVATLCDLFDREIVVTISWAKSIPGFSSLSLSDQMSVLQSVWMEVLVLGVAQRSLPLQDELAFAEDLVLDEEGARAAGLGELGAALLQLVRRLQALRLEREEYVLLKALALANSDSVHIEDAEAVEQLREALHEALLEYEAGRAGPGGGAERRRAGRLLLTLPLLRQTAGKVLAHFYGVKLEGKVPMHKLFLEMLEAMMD
Chain of X-box-binding protein 1 (Homo sapiens) (P17861 whole entry, looked up): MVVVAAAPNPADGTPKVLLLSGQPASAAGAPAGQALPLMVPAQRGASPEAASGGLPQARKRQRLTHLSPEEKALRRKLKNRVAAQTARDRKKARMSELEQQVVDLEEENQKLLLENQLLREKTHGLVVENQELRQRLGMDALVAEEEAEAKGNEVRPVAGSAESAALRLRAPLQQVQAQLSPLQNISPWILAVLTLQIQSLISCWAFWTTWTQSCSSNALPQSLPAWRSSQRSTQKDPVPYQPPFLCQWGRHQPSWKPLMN
Chain of Estrogen receptor (Homo sapiens) (P03372 whole entry, looked up, the tested form may be a part): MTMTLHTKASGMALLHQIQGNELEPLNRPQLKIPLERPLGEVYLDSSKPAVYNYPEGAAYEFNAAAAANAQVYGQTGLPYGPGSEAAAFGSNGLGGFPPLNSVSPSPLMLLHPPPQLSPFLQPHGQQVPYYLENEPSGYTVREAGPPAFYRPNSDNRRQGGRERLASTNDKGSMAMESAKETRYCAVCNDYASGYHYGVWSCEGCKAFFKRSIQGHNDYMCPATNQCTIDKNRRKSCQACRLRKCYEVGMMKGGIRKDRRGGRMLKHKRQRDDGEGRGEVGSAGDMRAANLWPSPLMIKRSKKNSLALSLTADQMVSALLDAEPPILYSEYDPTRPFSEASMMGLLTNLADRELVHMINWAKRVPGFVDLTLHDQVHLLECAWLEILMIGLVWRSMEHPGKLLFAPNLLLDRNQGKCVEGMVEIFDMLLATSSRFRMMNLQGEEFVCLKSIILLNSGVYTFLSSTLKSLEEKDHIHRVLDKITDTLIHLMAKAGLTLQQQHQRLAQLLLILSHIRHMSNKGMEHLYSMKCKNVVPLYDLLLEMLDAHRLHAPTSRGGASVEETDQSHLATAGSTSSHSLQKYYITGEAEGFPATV
Chain of Nuclear receptor subfamily 1 group I member 3 (Homo sapiens) (Q14994 whole entry, looked up, the tested form may be a part): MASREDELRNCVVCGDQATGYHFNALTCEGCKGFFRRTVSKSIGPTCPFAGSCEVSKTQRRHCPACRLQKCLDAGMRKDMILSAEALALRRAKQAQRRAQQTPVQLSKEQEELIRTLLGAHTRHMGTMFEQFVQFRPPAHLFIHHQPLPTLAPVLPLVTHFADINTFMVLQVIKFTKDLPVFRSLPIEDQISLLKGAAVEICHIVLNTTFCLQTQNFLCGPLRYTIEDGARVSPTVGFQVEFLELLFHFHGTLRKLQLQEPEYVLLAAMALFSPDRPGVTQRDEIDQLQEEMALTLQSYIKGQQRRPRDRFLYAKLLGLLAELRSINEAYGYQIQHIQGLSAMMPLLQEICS

In the case of `O=C(O)C(F)(OC(F)(F)C(F)(OC(F)(F)C(F)(F)C(F)(F)F)C(F)(F)F)C(F)(F)F` (stereo not given), the result in assay [1], in assay [2], in [3], in assay [4], in assay [5] and in assay [6] was inactive. Besides, the outcome in assay [7], in [8] and in assay [9] was inactive. The AC50 in assay [5] was 18.4 µM (active).
For `OCC(F)(F)C(F)(F)C(F)(F)C(F)F`, the outcome in assay [1], in assay [2], in assay [4], in [5], in [6] and in [7] was inactive. The result in assay [8] and in assay [9] was inactive.
Consider `O=C(O)C=C(C(F)(F)F)C(F)(F)F`, for which the molecule was called inactive in assay [1], in [2], in [4], in assay [10], in assay [5] and in assay [6]. The outcome in assay [7] and in assay [9] was inactive.
Turning to `CCCCNc1ccccc1`, the molecule was called inactive in [1], in assay [2], in assay [4], in assay [10], in assay [5] and in [7]. In addition, the call in assay [8] and in assay [9] was inactive.
With `Cc1ccc(S(=O)(=O)NCl)cc1`, the molecule was called inactive in assay [1], in [2], in assay [5], in assay [7] and in [9].
Take `O=C(O)C(F)(F)C(F)(F)F`: the result in [1], in assay [2], in assay [4], in [10], in assay [5] and in assay [6] was inactive. Moreover, the outcome in assay [7], in [8] and in assay [9] was inactive.
As for `FC(F)(F)C(F)(F)C(F)(F)C(F)(F)CCI`, the molecule was classed as inactive in [1], in assay [2], in [4], in assay [10], in assay [7] and in assay [8]. In assay [9], the outcome was inactive. Further, in assay [5], the concentration at half-maximal activity (AC50) is 13.6 µM (active).
Regarding `CCCCOc1ccc(N)cc1`, the molecule was classed as inactive in assay [1], in [2], in [4], in [10], in assay [5] and in assay [6]. Also, the call in [7], in [8] and in assay [9] was inactive.
`CCc1ccc(C(c2ccc(CC)cc2)C(Cl)Cl)cc1`: the outcome in assay [1], in assay [2], in assay [10], in assay [7] and in [8] was inactive. In addition, the AC50 in [4] is 2.84 µM (active); in [5], 7.49 µM (active).
Turning to `CCN(Cc1cccc(S(=O)(=O)O)c1)c1ccc(C(=C2C=CC(=[N+](CC)Cc3cccc(S(=O)(=O)O)c3)C=C2)c2ccc(O)cc2S(=O)(=O)[O-])cc1`, the outcome in assay [1], in assay [2], in assay [4], in assay [10], in [5] and in [6] was inactive. The result in [7] and in assay [8] was inactive.
For `C=C(C)C(=O)OCC(F)(F)C(F)(F)C(F)(F)F`, the call in assay [1], in assay [2], in assay [4], in assay [5], in [6] and in assay [7] was inactive. In addition, the call in [8] and in assay [9] was inactive. The AC50 in assay [5] is 30.7 µM (active).
For the molecule `O=S(=O)(OCCOC(F)(F)F)C(F)(F)F`, the call in assay [1], in assay [2], in assay [4], in assay [10], in assay [5] and in assay [6] was inactive. Besides, the molecule was called inactive in assay [7], in assay [8] and in assay [9].
`Cc1cc(C)cc(O)c1`: the outcome in assay [1], in assay [2], in [4], in assay [5], in assay [6] and in assay [7] was inactive. The molecule was called inactive in assay [8] and in assay [9].
For `C=CC(F)(F)C(F)(F)C(F)(F)C(F)(F)C(F)(F)C(F)(F)C(F)(F)C(F)(F)F`, the result in [1], in [2], in [4], in [5], in [6] and in assay [7] was inactive. In addition, the molecule was called inactive in assay [8] and in [9].
On to `CC(C)OC(=O)c1ccccc1C(=O)OC(C)C`, for which the molecule was called inactive in assay [1], in assay [2], in assay [10], in [7] and in assay [9]. The AC50 in [4] was 14.2 µM (active); in [5], 11.2 µM (active).
As to `CN(C)Cc1ccccc1O`, the call in [1], in assay [2], in assay [4], in assay [10], in [5] and in assay [7] was inactive. For the same molecule, the molecule was classed as inactive in assay [8].
As for `CCCCCCCCC(F)(F)C(F)(F)C(F)(F)C(F)(F)C(F)(F)C(F)(F)F`, the molecule was called inactive in [1], in assay [2], in assay [4], in assay [10], in assay [5] and in [6]. Further, the outcome in [7], in [8] and in assay [9] was inactive.
For the molecule `C=CC(=O)OCC(F)(F)C(F)(F)C(F)(F)C(F)(F)COC(=O)C=C`, the AC50 in assay [1] is 44.9 µM (active); in assay [4] it was 50 µM (active); in [5], 38.3 µM (active); in assay [7], 36.4 µM (active). Also, the outcome in assay [2], in assay [10], in assay [8] and in assay [9] was inactive.

Values taken from PubChem BioAssay (EPA / NIEHS).
